Screening results as filed in PubChem BioAssay.
LmPK inh – qHTS Assay for Inhibitors of Leishmania Mexicana Pyruvate Kinase (LmPK); 290,000 compounds, 0.37% hits; Q27686; AID 1721, 2009; purified LmPK, Kinase-Glo ATP luminescence, 1 h; Potency, µM (titrated, usually from 57.5 µM), usual class: inhibitors
Target sequence (Q27686 whole entry, looked up): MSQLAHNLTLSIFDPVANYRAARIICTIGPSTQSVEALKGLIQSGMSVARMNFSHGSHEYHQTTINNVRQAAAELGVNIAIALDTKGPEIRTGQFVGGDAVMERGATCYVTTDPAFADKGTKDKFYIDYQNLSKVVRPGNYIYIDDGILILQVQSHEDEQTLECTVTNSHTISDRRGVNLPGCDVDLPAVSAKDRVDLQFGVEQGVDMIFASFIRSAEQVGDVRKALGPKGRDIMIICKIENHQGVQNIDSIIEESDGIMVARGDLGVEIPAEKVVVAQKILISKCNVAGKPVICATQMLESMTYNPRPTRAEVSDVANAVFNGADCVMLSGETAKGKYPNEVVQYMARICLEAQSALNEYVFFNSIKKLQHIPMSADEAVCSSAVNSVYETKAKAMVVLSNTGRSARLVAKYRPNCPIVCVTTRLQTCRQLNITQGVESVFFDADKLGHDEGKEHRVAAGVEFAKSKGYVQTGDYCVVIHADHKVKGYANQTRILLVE
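Pyruvate kinase activity monitored as ATP production (luciferase luminescence). Conditions: 0.1 nM enzyme, 0.5 mM PEP, 0.1 mM ADP, 1 h, RT; normalized against uninhibited and no-enzyme wells.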
NS1 function inh – qHTS Assay for Inhibitors of Influenza NS1 Protein Function. Potency, µM (series often up to 46.1 µM). 270,000 compounds, 0.4% hits; calls by dose curve; note: actives are rising curves; nearly all actives have a fitted effect of over 50% in size
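OD600 was taken as the measure of yeast growth restored by compound in an NS1-expressing S. cerevisiae strain. Cells had been washed out of glucose medium and diluted 1:100 into galactose -URA medium, pH 6.0.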
RE007 growth inh – qHTS Assay for Inhibitors of the HIV-1 protein Vpr | S. pombe RE007 Vpr strain, BacTiter-Glo ATP luminescence, 24 h | Potency, µM (titrated, usually from 92.2 µM), most hits filed as inhibitors | 360,000 compounds, 0.21% hits; active = well fitted falling curve with a large enough effect; inconclusive = small, poorly fitted or top-dose-only effect; inactive = no such curve, though single readings can be large or run the other way; note: nearly all actives have a fitted effect of over 50% in size
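Fission yeast strain RE007, carrying one chromosomally integrated HIV-1 vpr copy, was seeded at OD 0.01 in PMG+AL medium with 23 nL pinned compound. After 24 h at 30 °C and 99% humidity, viability was read by BacTiter-Glo luminescence.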
Tb PYK inh – qHTS of Trypanosoma Brucei Inhibitors; pyruvate kinase (Trypanosoma brucei), Q57TT1; TbPYK enzyme, Kinase-Glo Plus ATP luminescence, 45 min; Potency, µM (highest dose often 76.8 µM), most hits filed as inhibitors; 410,000 compounds, 0.12% hits; note: nearly all actives have a fitted effect of over 50% in size
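Luminescent Kinase-Glo Plus end-point after 45 min room-temperature reaction of T. brucei pyruvate kinase started with 130 uM ADP (final). Buffer TEA 50 mM pH 7.2 with KCl, MgCl2, BSA, Tween-20; titration-based qHTS with fitted concentration-effect curves.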
Hits are given with their value; i = inactive; ? = inconclusive; nt = no result given; [ ] = another dose, or the depositor's remark. A selection: hits, their analogues and other compounds. The true share with any hit is near 0.77%. Unless noted, calls come from the whole dose curve; as a rule, active = well fitted curve in the direction sought with a large enough effect; inconclusive = small, poorly fitted or top-dose-only effect, or another doubt; inactive = no such curve, though single readings can be large; an effect the other way counts as inactive or inconclusive.

SMILES | LmPK inh | NS1 function inh | RE007 growth inh | Tb PYK inh
Cc1ccccc1-n1c(-c2ccc3ccccc3n2)n[nH]c1=S | 18µM | i | i | ?
CCCCn1c(Cc2ccccc2)n[nH]c1=S | ? | i | i | 11.2µM
COc1ccc2c(c1OC)C(=O)OC2Nc1nc(-c2cc3ccccc3oc2=O)cs1 (stereo unspecified) | 22µM | i | ? | i
CCN1C(=O)/C(=C2/C=Cc3cc(C)ccc3N2CC)N(C)C1=S | 14µM | i | i | ?
COc1ccc(C(C[N+](=O)[O-])c2c(C)[nH]n(-c3ccccc3)c2=O)cc1 (stereo unspecified) | i | i | 11µM | i
COc1ccc(-n2cnc3cc(C(=O)NC4CCCCCC4)ccc32)cc1 | nt | nt | nt | i
O=[N+]([O-])c1ccc(N2CCOCC2)c2cccnc12 | i | nt | i | i
Cc1ccc(NC2CC(=O)N(Cc3ccccc3)C2=O)cc1 (stereo unspecified) | i | i | i | i
S=c1[nH]nc(-c2ccc(Cl)cc2Cl)n1-c1ccccc1 | i | i | i | i
CCN(Cc1nc(-c2cccc(Cl)c2)no1)CC1CCCO1 (stereo unspecified) | i | i | i | i
COc1ccc(/C=C2\SC(c3ccc(C)cc3)=NC2=O)cc1OC | ? | i | i | 8.9µM
O=C(CS(=O)c1ccc(C(F)(F)F)cc1[N+](=O)[O-])Oc1ccccc1 (stereo unspecified) | i | i | 44.7µM | i
COc1ccccc1NS(=O)(=O)c1ccc(C(=O)NCC2(N(C)C)CCCCC2)cc1 | nt | nt | ? | i
CN1CCN(CCCNC(=O)C2CCN(c3nnc(-n4cccc4)s3)CC2)CC1 | i | i | i | i
CN1c2ccsc2/C(=N/Nc2ccccc2)CS1(=O)=O | i | nt | 44.7µM | i
Cc1cccc(CN2C(=O)N/C(=C/c3ccc(C)s3)C2=O)c1 | i | i | i | ?
C=CCSc1nc2c(N)ncnc2n1[C@@H]1O[C@H](CO)[C@@H](O)[C@@H]1O | nt | i | nt | nt
CCN1C(=O)/C(=C\C=C2/C=CC=CN2CC)SC1=S | ? | i | ? | ?
COc1cccc(-c2cn3nc(C)c(C)nc3n2)c1 | 12.6µM | i | ? | i
CCOC(=O)C1CCCN(C2CC(=O)N(c3cccc(C(F)(F)F)c3)C2=O)C1 (stereo unspecified) | i | i | 8.9µM | i
CCOc1ccc(S(=O)(=O)Nc2cc(SCC(=O)O)c(O)c3ccccc23)cc1 | 20µM | i | i | ?
CCOc1ccc(N=Nc2c(=O)[nH]n3c(=O)cc(C)[nH]c23)cc1 | 14.1µM | i | ? | i
O=C(O)CCn1cc(C=C2C(=O)NC(=O)NC2=O)c(-c2ccc(Br)cc2)n1 | i | i | i | 17.8µM
O=C(CCN1C(=O)C2C3C=CC(C4CC34)C2C1=O)Oc1cccc2cccnc12 (stereo unspecified) | i | i | 14µM | i
O=C(NC1CCCC1)c1sc(=S)n2c1[nH]c(=O)c1ccccc12 | 22µM | i | i | i
SMILES | LmPK inh | NS1 function inh | RE007 growth inh | Tb PYK inh
O=C(CCN1CCOCC1)c1ccc(Br)cc1 | i | i | 32µM | i
CCOc1ccc(C(=O)N/N=C/c2ccc(SC)cc2)cc1 | i | i | nt | i
Cc1ccc2nc(-c3ccccc3)cn2c1 | 7.08µM | i | 44.7µM | 25.1µM
C=CCn1c(-c2cccn(Cc3cccc(Cl)c3)c2=O)n[nH]c1=S | i | i | i | 8.9µM
Nc1ccc(S(=O)(=O)c2cccc(N)c2)cc1 | i | i | i | i
O=C(O)CCn1cc(/C=C2\SC(=S)NC2=O)c(-c2ccccc2)n1 | i | nt | i | i
CO/N=C1/CC2(CC3CC(C/C=C(/C)CC(C)/C=C\C=C4\COC5C(O)C(C)=CC(C(=O)O3)C45O)O2)OC(/C(C)=C/C(C)C)C1C (stereo unspecified) | nt | nt | nt | i
COc1ccc(-n2ncc(C(=O)N3CCc4ccccc4C3)c2C2CCN(C(=O)OC(C)(C)C)CC2)cc1 | nt | nt | nt | i[15.4 µM]
Cc1ccc(C)c(CSc2nc3ccncc3n2CC(=O)Nc2ccc(N(C)C)cc2)c1 | nt | nt | nt | i
CC/C=C(\C(=O)N[C@H]1C(=O)N2C(C(=O)OCOC(=O)C(C)(C)C)=C(COC(N)=O)CS[C@H]12)c1csc(N)n1 | nt | nt | nt | i
Cn1nc(-c2ccc(OCC(=O)Nc3ccc(Cl)cc3)cc2)c2ccccc2c1=O | nt | nt | nt | i
Oc1ccc(/C=N/n2c3ccccc3c3ccccc32)cc1 | i | i | 31.6µM | i
CC(C)(C)NC[C@H](O)c1ccc(O)cc1Cl | nt | nt | nt | i
COc1cccc(-n2c(-c3cccc(S(=O)(=O)N(C)C)c3)n[nH]c2=S)c1 | i | nt | i | 7.08µM
O=[N+]([O-])c1ccc(C=Nc2cccc3ccccc23)s1 | i | i | 22.4µM | i
NC(=O)C1CCN(C2CC(=O)N(c3ccc(F)c(Cl)c3)C2=O)CC1 (stereo unspecified) | i | i | 10µM | i
c1ccc(SSc2ccccn2)nc1 | nt | nt | 44.7µM | ?
Cc1ccc(N(C(=O)c2cccc(C)c2)S(=O)(=O)c2ccc(Cl)cc2)cc1 | nt | nt | nt | i
COc1ccc(-c2n[nH]c(=S)n2/N=C/c2cccn2C)cc1 | i | i | i | 2.51µM
